Laboratory results reported in PubChem BioAssay.
Potency and affinity values are given separately. A number with no mark means an inactive call.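 The calls were made as follows: active = signal drop whose fitted half-maximal concentration is at most twice the top valid dose, in every test run; inconclusive = mixed calls across runs, poor fit, or flat 30 to 70% inhibition; inactive = wrong direction, flat within 30%, or potency beyond limit.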

Assay: cytotoxicity in PAX8-dependent RMG-1 cells, dose response, cell-based, cherry-pick (AID 687029);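 also: cells exposed to compound for 96 hours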
Conditions: RMG-1 viability, CellTiterGlo ATP luminescence, 96 h; series mostly up to 35 µM; activity change, negative = inhibition: at the top concentration

Row | SMILES | activity change, negative = inhibition
1 | COc1cccc(/C=C2\SC(=S)N(CCC(=O)NCCc3ccc(O)cc3)C2=O)c1 | 12.3%
2 | FC(F)(F)c1nnc2c(Sc3ccccc3)nc3ccc(Cl)cc3n12 | 17.1%
3 | O=C(Nc1cccc(NC(=O)c2ccc([N+](=O)[O-])o2)c1)c1ccco1 | 10.4%
4 | Cc1ccc(NC(=O)c2ccc([N+](=O)[O-])s2)cc1S(=O)(=O)N1CCOCC1 | 11.3%
5 | C[C@@H]1CCCCO[C@@H](CN(C)Cc2ccc3c(c2)OCO3)[C@H](C)CN([C@@H](C)CO)C(=O)c2cc(NC(=O)Nc3ccc(C(F)(F)F)cc3)ccc2O1 | 15.1%
6 | COc1ccc(Br)cc1/C=C/C(=O)c1ccc(NC(C)=O)cc1 | 15% [at 16 µM]
7 | O=C(CCCN1C(=O)/C(=C/c2cccc(Br)c2)SC1=S)Nc1cccnc1 | 16.1%
8 | C[C@H](CO)N1C[C@H](C)[C@@H](CN(C)Cc2ccncc2)Oc2ccc(NC(=O)Nc3ccc(C(F)(F)F)cc3)cc2CC1=O | 20.4%
9 | COc1ccc(O)c(/C=N/NC(=O)c2ccc(N3CCCC3=O)cc2)c1 | -0.31%
10 | CCCCn1cnc2c(c(-c3ccccc3)c(-c3ccccc3)n2Cc2ccco2)c1=N | 26%
11 | COc1cc(/C=N/NC(=O)c2ccc(CN3C(=O)c4cccc5cccc3c45)cc2)cc(OC)c1O | 9.58%
12 | COc1ccccc1C(=O)Nc1nc2ccccc2s1 | 30.3%
13 | CC(=O)OC(C)(C)/C=C/C(=O)[C@](C)(O)C1[C@H](O)C[C@@]2(C)C3CC=C4C(C=C(O[C@@H]5O[C@H](CO)[C@@H](O)[C@H](O)[C@H]5O)C(=O)C4(C)C)[C@]3(C)C(=O)C[C@]12C (some centres undefined) | 4.99%
14 | COC(=O)C12OCC34C(CC5C(C)=C(O)C(=O)CC5(C)C3C(O)C1O)OC(=O)C(OC(=O)C=C(C)C)C24 (centres undefined) | 17.2%
15 | O=C(NCc1cccnc1)/C(=C\c1ccc(-c2ccc(Cl)c(Cl)c2)o1)S(=O)(=O)c1ccccc1 | 45.4%
16 | Oc1ccc(C[C@H]2CNC(=S)N2CC2CCCN2C[C@H](Cc2ccccc2)N2C[C@H](Cc3ccc(O)cc3)N(CCc3ccccc3)C2=S)cc1 (some centres undefined) | 18.5%
17 | O=C(C[C@@H]1C[C@H]2c3cc(NS(=O)(=O)c4ccc(F)cc4)ccc3O[C@H]2[C@@H](CO)O1)NCc1ccc(Oc2ccccc2)cc1 | 23.7%
18 | CCCCn1nc(C(=O)Nc2cc(C(F)(F)F)ccc2N2CCOCC2)ccc1=O | 19.3%
19 | CN(C[C@H]1N[C@@H](CO)[C@@H]1c1ccc(C2=CCCC2)cc1)C(=O)c1ccncc1 | 14.1%
20 | CCN(c1nc(N)c(C(=O)N=C(N)N)nc1Cl)C(C)C | 54.1%

Row | SMILES | activity change, negative = inhibition
21 | CC(C)=CCC/C(C)=C/CNC(=O)C[C@H]1C[C@H](C(=O)N2CCOCC2)[C@@]2(C)c3[nH]c4ccc(Cl)cc4c3CCN2C1=O | 30.9%
22 | NC(=O)[C@H]1CC2(CC(c3cccc(NC(=O)COc4ccc(Cl)cc4)c3)=NO2)CN1C(=O)C(c1ccccc1)c1ccccc1 (some centres undefined) | -8.69%
23 | CC1=C(C(=O)OC2CCCCC2)C(c2cccnc2)n2ncnc2N1 (centres undefined) | 20.6%
24 | COC(C(=O)C(O)C(C)O)C1Cc2cc3cc(OC4CC(OC5CC(O)C(O)C(C)O5)C(O)C(C)O4)c(C)c(O)c3c(O)c2C(=O)C1OC1CC(OC2CC(OC3CC(O)C(OC)C(C)O3)C(O)C(C)O2)C(O)C(C)O1 (centres undefined) | 25.9%
25 | O=C(NCCC1CCCCN1S(=O)(=O)c1ccc(Cl)cc1)C(=O)NCc1ccncc1 (centres undefined) | 18.7%
26 | O=C(OCC(=O)N1CCN(C(=O)c2ccco2)CC1)c1cccc(S(=O)(=O)N2CCc3ccccc32)c1 | 44.2%
27 | O=C(O)c1cccc(N/N=C/c2cccs2)c1 | 23.9%
28 | CN(Cc1ccccc1)N=Nc1nc[nH]c1C(N)=O | 34.8%
29 | CCOc1ccccc1NC(=O)c1nc(S(=O)(=O)Cc2ccccc2)ncc1Cl | 11.3%
30 | CCc1ccc(CNC(=O)C2CCCN(c3nnc(C)c4c(C)n(-c5ccccc5)nc34)C2)cc1 (centres undefined) | 17.9%
31 | COc1ccc(NS(=O)(=O)c2ccc(N3CCCC3)c(NC(=S)Nc3ccc(SC(F)F)cc3)c2)cc1 | 3.59%
32 | Cc1ccc(S(=O)(=O)Nc2ccc3c(c2)C(=O)N([C@H](C)CO)C[C@H](C)[C@@H](CN(C)S(=O)(=O)c2ccc(C)cc2)OCCCC[C@H](C)O3)cc1 | 26.2%
33 | C[C@@H](NC(=O)c1nc[nH]c1C(=O)N[C@@H](Cc1ccccc1)C(=O)OC(C)(C)C)c1ccccc1 | 17.7%
34 | COc1nn(-c2ccccc2)c(=O)c(Cl)c1Cl | 37.5%
35 | C=C(C)C(=O)OC1(C(F)(F)F)Oc2cc(C)ccc2NC1=O (centres undefined) | 20.3%
36 | O=C(OCc1ccccc1)N(CCCCN(CCCNCc1ccccc1)C(=O)OCc1ccccc1)CCCNCc1ccccc1 | 24.4%
37 | CCO[C@H]1OC(C(=O)N2CCN(Cc3ccccc3)CC2)=C[C@@H](c2ccc(C(F)(F)F)cc2)[C@@H]1CCCO | 9.29%
38 | C[C@@H]1CCCCO[C@@H](CN(C)Cc2ccc(Cl)c(Cl)c2)[C@H](C)CN([C@@H](C)CO)C(=O)c2cc(NC(=O)CCC(F)(F)F)ccc2O1 | 10.2%
39 | Cc1ccc(C)c(N2CCN(C(=O)CCCCCn3c(=S)[nH]c4ccc(N5CCOCC5)cc4c3=O)CC2)c1 | 21.7%
